This note sets out measurements from PubChem BioAssay (NCATS).

Assay [1] can be described thus: AP1 Signaling Pathway (AID 357). Also: % is scaled to controls: 0 for no effect and ±100 for the full control effect. The note with it: ME-180 AP-1-bla reporter, EGF-induced, beta-lactamase ratio, 5 h; at 7.69 µM (top of the series) unless noted. In outline: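 In this screen, ME-180 cells in Opti-MEM with 0.5% dialyzed FBS received EC50 EGF and compound titrations for 5 h. AP-1 reporter beta-lactamase was detected via CCF4 ratio, giving AC50 for positive and negative modulators.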

The target of assay [2] is Cytochrome P450 1A2 (Homo sapiens) (UniProt P05177). Description: p450-cyp1a2 (AID 410; calls by dose curve; also: potency is read from the fitted curve at half-maximal effect;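 as to activity change, negative = inhibition: -100% = full effect of reference inhibitor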). As to conditions: recombinant CYP1A2, luciferin-ME demethylation, luminescence; series mostly up to 11.4 µM. In outline:
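Luminescent demethylation readout: Luciferin-ME (100uM, equal to Km) turned over by 20nM CYP1A2 for 60 min at room temperature after NADPH regeneration addition, following 10 min compound preincubation. Normalization used 57 uM furafylline as full inhibition.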

Assay [3] is described as follows: NFAT Signaling Pathway (AID 444).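 Also: carbachol stimulus at about its EC50 of 1 µM final; % is scaled to controls: 0 for no effect and ±100 for the full control effect.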 The note with it: Jurkat NFAT-bla M1, carbachol, beta-lactamase ratio, 5 h; at 7.69 µM (top of the series) unless noted. In outline: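 Read-out: CCF4 FRET ratio (460 nm/530 nm) after 1 h RT dye loading, used for %activity and AC50 from titration series. Cells: Jurkat NFAT-β-lactamase/M1 line, treated with compound plus 1 uM carbachol for 5 h, 37 °C.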

Assay [4] in a line: Stat Signaling Pathway (AID 446).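 Also: ME-180 cervical cancer cells given 40 pM IL-6 alongside compound; SIE-controlled beta-lactamase reporter measured as 460/530 nm FRET emission ratio; % is scaled to controls: 0 for no effect and ±100 for the full control effect.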 The note with it: ME-180 (cervical carcinoma) SIE beta-lactamase reporter, IL-6 stimulated, 5 h; at 7.69 µM (top of the series) unless noted. Summed up:
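Emission at 460 and 530 nm (excitation 405 nm) reports SIE-controlled beta-lactamase in ME-180 cells. Cells received compound with 40 pM IL-6 for 5 hrs at 37 C; data scaled between 300 pM IL-6 and 125 nM JAK-inhibitor controls.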

Assay [5] has as its target Glucocorticoid receptor (Homo sapiens) (UniProt P04150). Kind of assay: GR-GFP Redistribution (AID 450;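 active = compounds whose dose series gives a full or clear partial fitted curve of increased nuclear translocation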; also: potency is read from the fitted curve at half-maximal effect). The note with it: U2OS GR-GFP nuclear translocation, laser cytometry, 2 h.
For assay [6] the target is unchanged. Kind of assay: GR-EFC Redistribution (AID 451; calls by dose curve; also: potency is read from the fitted curve at half-maximal effect). As to conditions: CHO-K1 GR-EFC translocation, beta-gal luminescence, 2 h. In outline:
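Translocation of GR-ED fusion to nuclear EA restores b-gal, read by luminescence after 1 h room-temperature detection. Engineered CHO-K1 biosensor cells, 1,000/well, exposed 2 h at 37 C to titrations up to 46 uM final.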

Assay [7] concerns the target 3',5'-cyclic-AMP phosphodiesterase 4B (Homo sapiens) (UniProt Q07343). Kind of assay: qHTS Assay for Inhibitors of PDE-IV (AID 607; active = well fitted activation curve with a large enough effect in the main read-out, with a control signal flat, not every such curve was filed as active; also: % of control where 0% means no effect). As to conditions: HEK293 ACTOne CNG channel cells, membrane potential fluorescence; series mostly up to 22.9 µM. Summed up:
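The readout is membrane depolarisation from a cAMP-sensing CNG channel, detected with a potential dye at ex 535/em 590. Cells were HEK293-derived (endogenous PDE-IV) at 1000 cells/well, titrated up to 22.9 uM final.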

Assay [8] concerns the target Mitogen-activated protein kinase 10 (Mus musculus) (UniProt Q61831). Kind of assay: JNK3 AlphaScreen Assay (AID 530).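 Also: kinase came from lysate of stimulated human HepG2 cells; signal reports phosphorylation of biotinylated GST-cJun 1-79 at Ser73 with 10 µM ATP; % is scaled to controls: 0 for no effect and ±100 for the full control effect.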 As to conditions: JNK3 lysate, c-Jun phosphorylation; series mostly up to 57.1 µM. Summed up:
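qHTS titrations with 15 min compound pre-incubation before adding ATP (10 uM final). Read-out: AlphaScreen of Ser73-phosphorylated biotin-GST-cJun using HepG2 lysate JNK3 activated by IL-1β and TNFα.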

In assay [9] the target is Cytochrome P450 2C19 (Homo sapiens) (UniProt P33261). Kind of assay: qHTS Assay for Inhibitors and Substrates of Cytochrome P450 2C19 (AID 899; active = well fitted inhibition curve with a large enough effect; also: nearly all actives have a fitted effect of over 60% in size; also: potency is read from the fitted curve at half-maximal effect). The note with it: recombinant CYP2C19, luciferin-H EGE luminescence; series mostly up to 11.4 µM. Summed up:
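Reactions contain 5nM enzyme, 10uM Luciferin-H EGE (KM) and 50mM KPO4; compound preincubates 10 min at 37C, NADPH regeneration starts turnover for 60 min. Luminescence after detection reagent gives activity.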
A general note: In qHTS, concentration-response curves come from the screen itself.

The target in assay [10] is Cytochrome P450 2D6 (Homo sapiens) (UniProt P10635). Description: qHTS Assay for Inhibitors and Substrates of Cytochrome P450 2D6 (AID 891; active = well fitted inhibition curve with a large enough effect;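 also: luciferin methyl ether substrate demethylated by CYP2D6 with NADPH regeneration; % is scaled to controls: 0 for no effect and ±100 for the full control effect; nearly all actives have a fitted effect of over 60% in size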). As to conditions: recombinant CYP2D6, luciferin-ME EGE luminescence; series mostly up to 11.4 µM. In outline: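 Luminescent read-out of luciferin formed by 5 nM human CYP2D6 demethylating 30 uM Luciferin-ME EGE (Km level) over 60 min at room temperature after NADPH regeneration addition. Data normalized to full inhibition by 1.43 uM quinidine.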
Chain of Cytochrome P450 2D6 (Homo sapiens) (P10635 whole entry, looked up): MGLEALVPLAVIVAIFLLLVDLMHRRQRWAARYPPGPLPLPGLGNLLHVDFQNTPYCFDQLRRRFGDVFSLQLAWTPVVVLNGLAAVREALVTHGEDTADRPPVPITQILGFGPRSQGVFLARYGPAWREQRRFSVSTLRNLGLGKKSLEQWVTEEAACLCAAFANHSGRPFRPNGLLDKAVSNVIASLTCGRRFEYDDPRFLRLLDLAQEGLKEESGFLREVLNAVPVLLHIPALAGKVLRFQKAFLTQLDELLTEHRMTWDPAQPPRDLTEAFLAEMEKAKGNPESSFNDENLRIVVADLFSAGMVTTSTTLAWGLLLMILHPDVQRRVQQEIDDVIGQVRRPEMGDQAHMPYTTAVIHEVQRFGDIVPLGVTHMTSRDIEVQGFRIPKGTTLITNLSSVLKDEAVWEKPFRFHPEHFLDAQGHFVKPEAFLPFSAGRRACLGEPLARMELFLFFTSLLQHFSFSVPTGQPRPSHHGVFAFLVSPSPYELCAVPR

Unmarked numbers belong to inactive results. Inconclusive results are not listed. The source made the active and inactive calls. Unless noted, calls follow the shape of the dose curve; as a rule, active = well fitted curve in either direction with a large enough effect (not every such curve was filed as active); inconclusive = small, poorly fitted or top-dose-only effect, or another doubt; inactive = flat fitted curve, though single readings scatter. Where only a bound is given, the exact number is not on record here.

Chain of Cytochrome P450 2C19 (Homo sapiens) (P33261 whole entry, looked up): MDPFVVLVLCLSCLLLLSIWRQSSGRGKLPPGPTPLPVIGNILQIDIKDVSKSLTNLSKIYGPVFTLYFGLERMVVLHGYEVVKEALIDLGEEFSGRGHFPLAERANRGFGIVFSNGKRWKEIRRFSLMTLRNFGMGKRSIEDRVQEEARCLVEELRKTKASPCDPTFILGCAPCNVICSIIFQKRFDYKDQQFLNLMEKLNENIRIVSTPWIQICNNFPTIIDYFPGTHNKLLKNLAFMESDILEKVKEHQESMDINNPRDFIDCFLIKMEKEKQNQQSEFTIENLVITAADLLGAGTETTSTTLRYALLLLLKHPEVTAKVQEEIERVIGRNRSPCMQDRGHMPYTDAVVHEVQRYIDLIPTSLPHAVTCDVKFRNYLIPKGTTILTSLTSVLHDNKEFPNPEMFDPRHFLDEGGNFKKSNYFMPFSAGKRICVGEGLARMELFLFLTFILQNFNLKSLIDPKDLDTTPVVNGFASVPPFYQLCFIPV
Chain of Glucocorticoid receptor (Homo sapiens) (P04150 whole entry, looked up): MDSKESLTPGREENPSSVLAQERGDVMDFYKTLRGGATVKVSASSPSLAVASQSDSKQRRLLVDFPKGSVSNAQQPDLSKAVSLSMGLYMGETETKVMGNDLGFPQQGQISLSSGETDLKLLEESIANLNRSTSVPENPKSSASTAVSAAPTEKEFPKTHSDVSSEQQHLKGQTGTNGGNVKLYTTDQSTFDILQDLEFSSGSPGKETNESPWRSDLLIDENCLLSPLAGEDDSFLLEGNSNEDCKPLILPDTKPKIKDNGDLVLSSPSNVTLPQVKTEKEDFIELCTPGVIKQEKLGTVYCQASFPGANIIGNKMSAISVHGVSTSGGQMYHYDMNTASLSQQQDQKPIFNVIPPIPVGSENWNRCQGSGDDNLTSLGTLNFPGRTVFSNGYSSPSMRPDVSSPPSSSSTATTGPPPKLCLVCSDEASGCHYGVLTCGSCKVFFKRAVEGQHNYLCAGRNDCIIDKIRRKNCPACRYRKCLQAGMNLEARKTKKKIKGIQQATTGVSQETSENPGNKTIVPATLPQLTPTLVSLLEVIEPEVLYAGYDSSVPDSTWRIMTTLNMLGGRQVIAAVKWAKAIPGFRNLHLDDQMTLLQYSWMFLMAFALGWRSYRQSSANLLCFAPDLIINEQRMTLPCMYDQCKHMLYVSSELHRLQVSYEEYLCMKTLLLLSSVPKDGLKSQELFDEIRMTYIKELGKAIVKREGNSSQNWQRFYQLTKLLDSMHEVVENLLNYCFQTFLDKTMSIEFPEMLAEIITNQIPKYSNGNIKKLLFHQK
Chain of Cytochrome P450 1A2 (Homo sapiens) (P05177 whole entry, looked up): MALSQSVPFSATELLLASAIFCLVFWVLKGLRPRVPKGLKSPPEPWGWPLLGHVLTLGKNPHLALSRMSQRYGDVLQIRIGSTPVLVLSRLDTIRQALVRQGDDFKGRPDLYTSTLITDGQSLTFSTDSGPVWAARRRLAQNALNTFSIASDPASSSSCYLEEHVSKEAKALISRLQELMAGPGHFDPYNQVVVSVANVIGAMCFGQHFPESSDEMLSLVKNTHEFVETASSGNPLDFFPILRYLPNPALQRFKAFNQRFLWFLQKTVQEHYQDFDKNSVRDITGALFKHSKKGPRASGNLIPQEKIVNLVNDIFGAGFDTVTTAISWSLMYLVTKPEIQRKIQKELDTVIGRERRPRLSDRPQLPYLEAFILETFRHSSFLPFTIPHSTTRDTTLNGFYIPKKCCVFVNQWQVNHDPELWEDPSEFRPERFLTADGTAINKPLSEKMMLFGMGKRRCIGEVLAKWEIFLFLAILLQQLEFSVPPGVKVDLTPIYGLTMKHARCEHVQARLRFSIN
Chain of 3',5'-cyclic-AMP phosphodiesterase 4B (Homo sapiens) (Q07343 whole entry, looked up): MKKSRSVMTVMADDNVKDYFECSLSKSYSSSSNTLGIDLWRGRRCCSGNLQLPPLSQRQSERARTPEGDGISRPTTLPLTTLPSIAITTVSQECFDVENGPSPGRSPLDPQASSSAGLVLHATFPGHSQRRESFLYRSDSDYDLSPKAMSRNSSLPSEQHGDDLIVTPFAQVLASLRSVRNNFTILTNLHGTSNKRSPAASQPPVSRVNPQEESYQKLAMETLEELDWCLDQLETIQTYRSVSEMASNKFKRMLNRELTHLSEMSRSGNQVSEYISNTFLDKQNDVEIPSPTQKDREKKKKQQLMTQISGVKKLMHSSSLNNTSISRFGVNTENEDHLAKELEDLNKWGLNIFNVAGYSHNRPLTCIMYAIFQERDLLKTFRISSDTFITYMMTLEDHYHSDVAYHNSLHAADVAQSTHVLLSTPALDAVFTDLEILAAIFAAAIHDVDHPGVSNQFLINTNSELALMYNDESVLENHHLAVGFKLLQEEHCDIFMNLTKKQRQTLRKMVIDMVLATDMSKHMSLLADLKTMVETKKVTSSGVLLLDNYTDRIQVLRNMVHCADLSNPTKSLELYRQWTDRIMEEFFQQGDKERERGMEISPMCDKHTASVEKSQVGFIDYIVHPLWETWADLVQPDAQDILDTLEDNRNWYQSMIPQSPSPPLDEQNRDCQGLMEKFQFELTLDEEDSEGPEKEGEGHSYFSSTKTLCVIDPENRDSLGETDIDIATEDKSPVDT

With `NC[C@@H](Cc1ccccc1)P(=O)(O)O`, the activity change, negative = inhibition is 11.5% in assay [1] and 4.85% in [3]. Further, the Potency result in [2] was “inactive”. In addition, the activity, negative = inhibition in [4] was 2.4%. For the same compound, the Potency in [5] is > 46 µM; in assay [6], > 9.22 µM. Besides, the result in assay [7] was inactive.

As for `CC(C)[C@@]1(NC(=O)[C@H]2C[C@H]3c4cccc5[nH]cc(c45)C[C@@H]3N(C)C2)O[C@]2(O)[C@H]3CCCN3C(=O)[C@H](Cc3ccccc3)N2C1=O`, the values for the activity change, negative = inhibition in assay [1] and in [3] were -10% [at 38 µM] and 1.76% [at 38 µM], respectively. For the same compound, the Potency result in assay [2] and in assay [8] was “inactive” throughout. Besides, the activity, negative = inhibition in assay [4] is -34.2% [at 38 µM]. The Potency in [5] was > 46 µM; in assay [6], > 46 µM; in assay [9] it was 6.31 µM (active). Also, the call in [7] was inactive.

On to `O=C(O)C[O][Sb][O]CC(=O)O`, for which the activity change, negative = inhibition in [1] is 4.83%; in [2], -7.8% [at 2.29 µM]; in assay [3] it was 6.08%; in assay [8], 1.01% [at 11.4 µM]. Moreover, in [4], the activity, negative = inhibition was 7.88%. Further, the Potency in assay [5] is > 46 µM; in assay [6] it was > 9.22 µM. Besides, the compound was classed as inactive in assay [7]. Also, the Potency entry in [9] is “inactive”.

As for `COc1cc2c(cc1OC)[C@@]13CCN4C=C5CCO[C@H]6CC(=O)N2[C@@H]1[C@@H]6[C@H]5C[C@H]43`, the activity change, negative = inhibition is 4.45% in assay [1], 16.4% in assay [3] and 3.62% [at 11.4 µM] in assay [8]. The Potency in assay [2] is 5.01 µM (active). Also, the activity, negative = inhibition in [4] was 2.38%. The compound was classed as inactive in assay [7].

For `N[C@H](Cn1oc(=O)[nH]c1=O)C(=O)O`, the activity change, negative = inhibition was 0.495% [at 38 µM] in [1] and -2.78% [at 38 µM] in assay [3]. The Potency entry in assay [2], in assay [8], in assay [10] and in assay [9] was “inactive” throughout. For the same compound, the activity, negative = inhibition in assay [4] is 6.66% [at 38 µM]. Besides, the Potency in assay [5] was > 46 µM. In addition, in [7], the call was inactive.

As to `O=C(Nc1ccc([As](=O)(O)O)cc1)Nc1cccc(Cl)c1Cl`, the results for the activity change, negative = inhibition in assay [1] and in assay [8] were -0.577% and 0.483% [at 11.4 µM], respectively. In assay [5], the Potency was > 46 µM. The compound was classed as inactive in [7].

In the case of `O=C(O)c1cc[c]([Hg][S]c2ncnc3nc[nH]c23)cc1`, the Potency in assay [2] is 0.316 µM (active); in assay [5] it was > 46 µM; in [6] it was > 9.22 µM; in assay [9] it was 0.631 µM (active). Further, the activity, negative = inhibition in assay [4] was -16.1%. For the same compound, the activity change, negative = inhibition in [8] was 3.39% [at 11.4 µM]. Besides, the call in assay [7] was inactive.

With `CC(C)(C)c1cc(C#N)cc(Br)c1OP(=O)(Oc1c(Br)cc(C#N)cc1C(C)(C)C)c1ccccc1`, the figures for the activity change, negative = inhibition in assay [1], in [3] and in assay [8] were 7.55%, -6.35% and -1.35% [at 11.4 µM], respectively. The activity, negative = inhibition in assay [4] was 16.6%. Further, the Potency in assay [5] is > 46 µM; in [6], > 9.22 µM. For the same compound, the result in assay [7] was inactive.

`COc1cc2cc(c1Cl)N(C)C(=O)C[C@H](OC(=O)C(C)C)[C@]1(C)O[C@@H]1[C@@H](C)[C@H]1C[C@](O)(NC(=O)O1)[C@@H](OC)/C=C\C=C(\C)C2`: the activity change, negative = inhibition is 23.1% in [1] and 2.93% [at 11.4 µM] in [8]. Besides, the Potency entry in [2], in assay [10] and in [9] was “inactive” in each case. Moreover, the activity, negative = inhibition in assay [4] is 6.86%. Moreover, the Potency in assay [5] is 0.278 µM (active). Moreover, the call in assay [7] was inactive.
